Only a selection was taken, and hits are over-represented in it overall.
ERK EGF inh – inhibitors of EGF-stimulated ERK signaling pathway. HEK293-V1b, EGF-stimulated phospho-ERK AlphaScreen. Potency, µM (titrated, usually from 11.5 µM), inactives show top-dose activity change, negative = inhibition, hits mostly inhibitors. hit rate 0.41% among 130,000. AID 1454; active means well fitted inhibition curve with a large enough effect;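 further: plate controls were stimulated vehicle wells for no effect and unstimulated vehicle basal for full effect; nearly all actives have a fitted effect of over 55% in size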
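Concentration-response of compounds against EGF-driven ERK phosphorylation in V1b-expressing HEK293 cells; 30 min preincubation, 5 min EGF, AlphaScreen detection; Normalized to DMSO basal and 25 nM EGF.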
Numbers without * were called inactive; ! = repeats disagree; [ ] = another dose, or the depositor's remark. Potency means the concentration at half of the fitted maximal effect.

SMILES	ERK EGF inh
N#CC(C#N)=C(Nc1ccccc1)c1ccccc1	-2%
O=C(c1ccc(-c2cccc(Cl)c2)o1)N1CCN(c2ccc([N+](=O)[O-])cc2)CC1	-2%
Cc1cc(C)c(Nc2cc(S(=O)(=O)O)c(N)c3c2C(=O)c2ccccc2C3=O)c(C)c1	22µM*
Cc1cc2ccccn2c1C(=O)c1ccc([N+](=O)[O-])o1	18µM*
COC(=O)[C@@]1(Cc2ccc(OC)cc2)[C@H]2c3cc(C(=O)N4CCCC4)n(CCN4CNCC4=O)c3C[C@H]2CN1C(=O)c1ccccc1	-2%
COc1ccccc1CCn1c(=O)c(-c2ccc(Cl)cc2)nc2cncnc21	2%
CCOC(=O)c1c(C)[nH]c(C2=NNC(=NC3CC3)SC2)c1C	-9%
O=C(c1csnn1)N1CCC2(CCCN(c3ccncc3)C2)CC1	-4%
COc1ccc(NC(=O)c2cc3cccc(OC)c3oc2=Nc2ccc(C(=O)O)cc2)cc1OC	-1%
CN(C)c1nc(/C=C(\C#N)C(N)=O)c(Cl)n1-c1ccc(F)cc1	-1%
CN(C)c1ccc(C(=O)OCC(=O)NC2CCCCCC2)cc1	-3%
O=C(Nc1cccnc1)c1ccc(Cl)c(S(=O)(=O)N2CCc3ccccc32)c1	25µM*
Cc1cccc(Nc2ncnc3ccc(Br)cc23)c1	1.8µM*
COc1ccc(-c2nc(-c3ccccc3)c(NC(C)C)o2)cc1	-6%
CCC1=C2CC[C@H]3C(=O)NC(=O)[C@H]3[C@H]2[C@@]2(C)C(=NCCc3c[nH]c4ccccc34)OC(=O)N2C1=O	1%
CC(=O)NCc1c(I)c(NC(C)=O)c(I)c(C(=O)O)c1I	5%
COc1ccc2[nH]cc(CCNc3nc(-c4ccoc4)nc4ccccc34)c2c1	35%
NC(=NCCC[C@H](N)C(=O)O)NO	14%
O=C(NC1CCCCC1)c1ccc(Cl)c(NC(=O)c2ccccc2F)c1	-14%
CCCn1c(=O)c2[nH]c(-c3ccccc3)nc2n(CCC)c1=O	-13%
COc1ccc(-c2nc3cnc(N4CCOCC4)nc3n(CCC#N)c2=O)cc1	9%
C[C@H](NC(=O)c1[nH]cnc1C(=O)Nc1ccc(CNC(=O)OC(C)(C)C)cc1)C(=O)OCc1ccccc1	32µM*
CC(O)[C@@H](O)[C@H]1CNc2nc(N)[nH]c(=O)c2N1 (stereo not given in full)	7%
S=C1NCCc2ccccc2C1c1ccccc1Cl (stereo not given)	12%
Nc1c(S(=O)(=O)O)cc(Nc2ccc(Nc3nc(Cl)nc(Nc4ccc(S(=O)(=O)O)cc4)n3)c(S(=O)(=O)O)c2)c2c1C(=O)c1ccccc1C2=O	25µM*
SMILES	ERK EGF inh
O=S(=O)(c1ccccc1)N1CCC[C@@]2(CCN(c3ncccn3)C2)C1	4%
Cc1ccc(CNC(=O)[C@H](C)[C@H]2C[C@]2(C)[C@H](NC(=O)OCc2ccccc2)c2ccccc2)c(F)c1F	16%
CCOc1ccc(Nc2ncnc3ccc([N+](=O)[O-])cc23)cc1	-7%
CC(C)Oc1ccc2c(=O)c(-c3ccccc3)coc2c1	18µM*
O=C(c1cccc(F)c1)N1CCC2(CC1)CCN(c1ncccn1)CC2	1%
COC(=O)N1[C@H](C)C=C[C@]1(Cc1ccccc1)C(=O)O	10%
COc1ccccc1NC1=C(N2CCCCC2)C(=O)c2ccccc2C1=O	25µM*
CN(C)c1ccc(N=Nc2ccccc2C(=O)OCC(=O)N(C)c2ccccc2)cc1	10µM*
O=c1cc(-c2ccc(O)c(O)c2)oc2cc(O)cc(O)c12	-5%
C=C1C2CC[C@]3(CCC4[C@@]5(C)CCC[C@@]4(CN(CCO)C5)[C@@H]3C2)[C@@H]1O (stereo not given in full)	-12%
CC(C)C(=O)N1CCN(c2ccc(NC(=O)COc3ccccc3[N+](=O)[O-])cc2)CC1	32µM*
CC(C)CC(=O)N[C@H](C(=O)N[C@H](C(=O)N[C@@H](CC(C)C)[C@H](O)CC(=O)N[C@@H](C)C(=O)N[C@@H](CC(C)C)[C@H](O)CC(=O)O)C(C)C)C(C)C	-2%[25.7 µM]
O=c1cc(-c2ccccc2Cl)oc2cccc(O)c12	-3%
Cc1[nH]c2ccccc2c1SCC(=O)NNC(=O)Nc1ccc(OC(F)(F)F)cc1	-4%[57.5 µM]
Cc1ccc(NC(=O)CC(=O)c2ccc([N+](=O)[O-])cc2)cc1S(=O)(=O)Nc1cccc(Cl)c1	18%
COc1cccc([C@@H]2Oc3ccc(OC)cc3C(=O)[C@H]2OC(=O)NC2CCCC2)c1	9%
N#CCCn1c(=O)c(-c2ccc(F)cc2)nc2cnc(Oc3ccccc3)nc21	-5%
CN1C(=O)C(Cc2c[nH]c3ccccc23)NC1=S (stereo not given)	-20%
CCN1/C(=N\N)c2cccc3cccc1c23	13µM*
COc1cccc(-c2ccc3ncnc(NCc4cccs4)c3c2)c1	28µM*
O=C(c1ccncc1)N1CCC2(CCCN(Cc3nccs3)C2)CC1	2%
COc1ccc(C(=O)Oc2cccc(Nc3ncnc4ccccc34)c2)cc1OC	25µM*
O=C(NC[C@H](O)c1ccccc1)c1ccccc1	-3%
COc1cc(/C=N/N=C(N)N)ccc1OCc1ccc(Cl)cc1	4%
CC1=C2C(=CO[C@H](C)[C@H]2C)C(=O)C(C(=O)O)=C1O	-9%
SMILES	ERK EGF inh
Cc1ccc(CNCCNCCO)s1	-5%
COc1ncc2nc(-c3ccc(Cl)cc3)c(=O)n(CCc3ccccc3)c2n1	6%
O=C(OCC(F)(F)F)[C@H](O)[C@@H](O)C(=O)OCC(F)(F)F	9%
COC(=O)[C@@H](NC(=O)O[C@H]1C(=O)c2cc(OC)ccc2O[C@@H]1c1ccc(OC)c(Br)c1)C(C)C	2%
COc1ccc(S(=O)(=O)N2CCCC2)c(Cl)c1Cl	2%
O=C(c1ccc(Cl)cc1)C1CCCN(Cc2cnn(-c3ccccc3)c2)C1 (stereo not given)	28µM*
COc1ccc(Cc2[nH]n3c(=O)cc(C(C)C)nc3c2-c2ccccc2)cc1	-6%
O=C(N/N=C/c1cn(-c2ccccc2)nc1-c1cc2ccccc2o1)c1ccncc1	1%
CNC(=O)NC(=O)C(C)Oc1ccccc1F (stereo not given)	26%
O=C(Nc1ccccc1)NN1CC(=O)N(c2ccc(Cl)cc2)CC1=O	-24%[57.5 µM]
COc1ccccc1/C=C/C(=O)NCC(=O)N/N=C(\CCC(=O)O)c1ccccc1	10%
C[C@@H]1C[C@](C)(C(=O)c2ccco2)C=C1c1ccco1	-1%
CCOC(=O)c1sc(Nc2nc3c(OC)cccc3s2)cc1C	25µM*
Cc1nn(-c2ccccc2)c(N)c1C1(O)C(=O)N(C)c2ccccc21 (stereo not given)	7%
CN(CCCNC(=O)c1cc2c(Cl)nc3ccccc3c2s1)Cc1ccccc1	25µM*
COC(=O)C1(C(=O)OC)CC2=CC(CC2=O)Cc2ccccc2[C@@H]1C[N+](=O)[O-] (stereo not given in full)	-2%
COC(=O)c1cccc(NC(=O)c2ccccc2)c1	-2%[57.5 µM]
CC(C)CN1CCC2(CC1)CCN(C(=O)c1cnccn1)CC2	-7%
CN(C)Cc1ccccc1-c1cc(-n2ccnc2)ncn1	0%
N#Cc1ccc(N2CCOCC2)nc1	0%[57.5 µM]
COc1ccc(-n2c(=O)c(CCc3ccccc3)nc3cnc(N(C)C)nc32)cc1	4%
O=C(Nc1ccccc1Cl)c1ccc(-n2cccn2)c([N+](=O)[O-])c1	-9%
COc1ccc(-n2ncc3c(N4CCC(C(N)=O)CC4)ncnc32)cc1	6%[57.5 µM]
CC(C)C(=O)NC(=S)Nc1ccccc1N1CCN(C(=O)c2ccccc2)CC1	-4%
O=S(=O)(Cc1ccccc1)N=Nc1c(O)[nH]c2ccc(Br)cc12	2%[57.5 µM]
